This is an account of results in PubChem BioAssay AID588335 (The Scripps Research Institute Molecular Screening Center, 2011).

In general, inhibition refers to the relative decrease from the control value, in per cent.

Molecules are shown by their SMILES. About 4,500 (1.2%) of roughly 360,000 compounds were called active. The sample holds actives, similar compounds and a random draw of the others, so the mix is not that of the screen. A number with no mark means an inactive call. No stated cut-off is given here; in the data, active means inhibition above about 30%; inactive means the rest.

The assay can be described thus: inhibition of GDH and TPI enzymes – biochemical, absorbance, full deck, artefact control for M. tuberculosis FBA inhibitor project, primary screen (AID 588335).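 Further: 0% = DMSO wells and 100% = wells lacking the enzyme.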 As to conditions: GDH-TPI coupled enzyme counterscreen, NADH absorbance; at 4.8 µM; hits give high values.
As for `COc1ccc(CN2C(=O)C(C)S/C2=N/N=C/c2ccco2)cc1` (centres undefined), the inhibition is 28.3%. With `O=C(NCc1ccco1)/C(=C/c1cccc([N+](=O)[O-])c1)NC(=O)c1ccco1` the figure was -4.48%; with `CCOC(=O)c1ccccc1NC(=S)N1CCC(C(N)=O)CC1`, -2.65%; with `CCOC(=O)Cn1c(=O)n(Cc2ccc(OC)cc2)c(=O)c2cccnc21`, 5%. With `CCC(C)C1(C2CCCC2)NC(=O)NC1=O` (centres undefined) the figure was 0.88%; with `Nc1c(-c2ccc(F)cc2)cnn1C1CCS(=O)(=O)C1` (centres undefined), 3.77%. In the case of `COc1ccc(CCn2c(NCCCN3CCOCC3)nc3c2c(=O)[nH]c(=O)n3C)cc1`, the inhibition was 2.26%. With `CCOC(=O)c1c(N)sc2c1CCCC2=O` the figure was 36% (active); with `O=c1c2ccccc2c(-c2ccccc2)nn1-c1ccccn1`, 1.89%; with `CCOc1ccc(NC(=O)CN(C)CC(=O)NC(C)c2ccccc2)cc1OCC` (centres undefined), 11%. With `COc1cc(C(=O)N/C(=C\c2cn(C)c3ccccc23)C(=O)N2CCOCC2)cc(OC)c1OC` the figure was 33.6% (active); with `CN(C(=O)CCn1c(=S)oc2ccccc21)C1CCCCC1`, 2.6%; with `CCCOc1ccc2c3c(c(=O)oc2c1OCCC)CCC3`, 13.5%.

For `COC(=O)c1ccc(COc2ccc(/C=C/C(=O)c3ccc(OC)c(CSCC(=O)O)c3)cc2OC)cc1`, the inhibition was 7.37%. The same measure for `COc1cc(NC(=O)C2=CC(c3ccco3)=NS(=O)(=O)N2C)cc(OC)c1OC`: 30.4%; for `O=C(Cc1ccsc1)N1CCN(S(=O)(=O)c2cc(C(F)(F)F)cc(C(F)(F)F)c2)CC1`: 6.47%; for `COC(=O)c1[nH]c2ccc(Br)cc2c1NC(=O)Oc1ccccc1`: 8.96%. Regarding `O=C(NN=Cc1ccc(N2CCOCC2)cc1)c1cc2ccccc2cc1O`, the inhibition is 50.6% (active). Take `O=C(NNC1=NCCC1)c1cccc(S(=O)(=O)N2CCCCC2)c1`: the inhibition was 5.45%. With `COc1ccc(/C=N/Nc2nc3ccccc3o2)cc1OC` the figure was 44.1% (active); with `O=C(NCc1ccncc1)C(=O)NCC1OCCN1S(=O)(=O)c1ccc(Br)cc1` (centres undefined), 3.11%; with `O=C(O)CC(Cc1ccccc1)C(=O)Nc1ccc([N+](=O)[O-])cc1` (centres undefined), 19.3%. Regarding `Cc1ccc(C(=O)N/C(=C/c2cccs2)C(=O)N2CCCCC2)cc1`, the inhibition is 1.16%. Turning to `CC(=NNC(=O)c1ccncc1)c1ccc(Cl)c(Cl)c1`, the inhibition was 0.88%. With `COc1ccccc1C(C)NC(=O)Cc1ccsc1` (centres undefined) the figure was 6.79%; with `CN1CCCc2cc(C#N)c(=O)[nH]c21`, 34.1% (active). As for `Cc1onc(-c2ccccc2)c1-c1nnc(COC(=O)c2ccc(N(C)C)cc2)o1`, the inhibition was 16.8%. The same measure for `Cc1nnc(Sc2nc3c(c(=O)[nH]c(=O)n3C)n2Cc2ccccc2)s1`: 3.35%. With `CC(C)Oc1ccc(C2NC(=O)NC2=O)cc1` (centres undefined), the inhibition was 1.41%. Regarding `COc1ccc(-c2cc3ccc(OCc4nn[nH]n4)cc3oc2=O)cc1`, the inhibition is 34.6% (active).

For the compound `CN1CCN(c2ncc3c(n2)CC(c2ccccc2F)CC3=O)CC1` (centres undefined), the inhibition is 4.15%. For the compound `CN(C)/C=C1\C=C(c2ccccc2)OC1=O`, the inhibition was 17.7%.

For the compound `COc1ccc2[nH]c3c(c2c1)CCN1C(=O)C(CC(=O)NCc2cccc(C(F)(F)F)c2)C[C@H](C(=O)N2CCOCC2)[C@@]31C` (some centres undefined), the inhibition was -0.94%. As for `CC(=O)c1sc(N/N=C/c2ccc(C(C)C)cc2)nc1C`, the inhibition was 8.98%.

On to `COCCNC(=S)N(CCc1c(C)[nH]c2ccc(C)cc12)Cc1cccnc1`, for which the inhibition is 0%. The same measure for `COC(=O)c1cccc(NC(=O)CSc2nc(C)cc(=O)[nH]2)c1`: -11.5%. For the compound `O=C(CCCCO)c1ccc(O)c(Cl)c1`, the inhibition was 29.1%.

As for `COC(=O)C1(C)CC1(c1ccccc1)c1ccccc1` (centres undefined), the inhibition is 4.61%. With `Cc1cc(C)nc(N/N=C/c2c(CO)cnc(C)c2O)n1` the figure was 16.2%. For the compound `CC(C)Cc1nc(Cl)c(C#N)c2c1CCC2`, the inhibition was -7.66%. Take `CSc1ccc(/C=C/C(=O)NC23CC4CC(CC(C4)C2)C3)cc1`: the inhibition was 14.4%.

With `COc1ccc(/C=C(\NC(=O)c2ccccc2)C(=O)NCCN2CCOCC2)cc1OC`, the inhibition was 14.8%.

`CCc1nnc(NC(=O)CCC(=O)N2CCN(c3cc(C)ccc3C)CC2)s1`: the inhibition was -2.21%. As for `COc1cc(OC)c(OC)cc1CN1CCN(C(=O)c2cccc3ccccc23)CC1`, the inhibition is 0%. Consider `CCOC(=O)c1c(NC(=S)SC)sc(C(=O)N2CCc3ccccc3C2)c1C`, for which the inhibition was 1.83%. With `O=C(NCCCN1CCCCC1)C1CCCN(c2ncnc3c2nc2n3CCCCC2)C1` (centres undefined), the inhibition was -16.5%. The same measure for `COc1cccc(N2CCN(c3ccc4nnc(CCC(=O)N5CCN(C)CC5)n4n3)CC2)c1`: -6.09%; for `CCCCOc1ccc(C(=O)N/C(=C/C=C/c2ccccc2)C(=O)N2CCOCC2)cc1`: 20.1%. In the case of `O=C1Nc2ccc([N+](=O)[O-])cc2C1=Nc1cccc(CO)c1`, the inhibition is 15.1%. With `CCCNC(=O)N1CCC(c2ccc3c(c2)OCO3)CC1` the figure was -5.17%; with `Cc1cc(Br)ccc1NC(=S)NC1CCCC1`, 13.7%. For the compound `Cc1cc(=O)oc2c3c(cc(OCC(=O)NCc4ccccn4)c12)OC(C)(C)CC3`, the inhibition was 18.6%.

On to `O=C(Nc1ccc(C(=O)O)cc1)/C(=C/c1ccc([N+](=O)[O-])cc1)NC(=O)c1ccccc1`, for which the inhibition was 32.9% (active). For `COc1cccc(/C=C/C(=O)Nc2ccc3c(c2)OCCO3)c1`, the inhibition is 9.4%.

Turning to `Nc1nc(Nc2ccccc2)nc(NCCO)c1[N+](=O)[O-]`, the inhibition is 39.5% (active). `Cc1cc(OC(=O)c2ccccc2)c([N+](=O)[O-])c(=O)[nH]1`: the inhibition was 3.89%. With `COc1ccc(/C=N/n2nnnc2N)cc1OC` the figure was 21.5%; with `CC(=O)c1ccc(N2CCN(C(=O)C3CCN(S(=O)(=O)c4ccc5c(c4)CC(C)N5C(=O)C4CC4)CC3)CC2)cc1` (centres undefined), 23.5%. With `C/C(=N\NC(=S)Nc1ccc(C)cc1)c1cc2ccccc2o1` the figure was 77.5% (active). With `CN(C)C(=O)CCc1ccc2c3c([nH]c2c1)[C@]1(C)[C@@H](C(=O)N2CCOCC2)C[C@H](CC(=O)NCCc2ccccn2)C(=O)N1CC3` the figure was 3.64%; with `O=C(Nc1ccccc1C(=O)O)c1cc(S(=O)(=O)N2CCCCC2)cs1`, -4.43%. With `O=C(COC(=O)/C=C/c1ccc2c(c1)OCO2)NC1CCS(=O)(=O)C1` (centres undefined), the inhibition is 23.7%.

Turning to `Cc1ccc(CNC(=O)CCNC(=O)Cn2ccc3ccccc3c2=O)cc1`, the inhibition was 7.19%.

As to `COc1ccc(N/N=C2/CCCCC2=O)cc1`, the inhibition was 1.13%. The same measure for `CCN(CC)c1ccc(C(=O)NNC(=O)CCc2nc3ccccc3c(=O)[nH]2)cc1`: 30.9% (active); for `COC(=O)C(C(=O)Nc1cccc(Cl)c1C)C1CCCC1` (centres undefined): 2.59%. With `O=C(c1ccc(Cn2cc([N+](=O)[O-])cn2)o1)N1CCCC1`, the inhibition is -17.2%. Take `CCCCn1c(N)c(N(CCC(C)C)C(=O)COC(=O)c2ccc(CC)cc2)c(=O)[nH]c1=O`: the inhibition was 9.06%. Regarding `O=C(Oc1cccc(N2C(=O)C3C4c5ccccc5C(c5ccccc54)C3C2=O)c1)c1ccco1` (centres undefined), the inhibition was 10.9%. The same measure for `COc1ccc(/C=N/OCc2ccccc2C#N)c(OC)c1`: -3.57%; for `COc1ccc(C(=O)/C=C/c2ccc(-c3ccccc3)cc2)cc1CSCC(=O)O`: 37.5% (active).

Take `CCOc1cc(C)ccc1OCc1nnc(SCC(=O)Nc2cccc(C(=O)O)c2)n1-c1ccccc1`: the inhibition is 5.71%. The same measure for `N=c1ccccn1Cc1ccccc1`: -9.4%; for `COc1cc(/C=N\Nc2nc(-c3cccs3)c(NC(C)=O)s2)ccc1O`: 34.8% (active); for `CCSC(C)CC1C/C(=N/O)c2c(C)noc2C1` (centres undefined): -6.62%. With `Cn1cccc1/C=N/NC(=O)c1ccc(OC(F)(F)C(F)F)cc1` the figure was 35.9% (active); with `Cc1ccc(/C=N/NC(=O)C(NC(=O)c2ccccc2)c2n[nH]c(=O)c3ccccc23)cc1` (centres undefined), 1.58%. In the case of `CCN(CC)c1ccc(/C=N/Nc2nc(C)cc(C)n2)c(O)c1`, the inhibition was 31.7% (active).

With `Cc1cc(C=O)c(C)n1-c1ccc(NC2CCCCC2)c([N+](=O)[O-])c1`, the inhibition was 0.62%. As to `COc1cc(C(=O)N2CCN(S(=O)(=O)c3ccc(C(C)C)cc3)CC2)ccc1OCC(=O)N1CCOCC1`, the inhibition was -5.56%. Turning to `COc1ccc(C(=O)CN2C(=O)NC(C)(c3ccc(C)cc3)C2=O)cc1OC` (centres undefined), the inhibition is -0.32%. Take `CN(C(=O)CSc1nc(C2CC2)nc2ccccc12)c1nc(-c2ccccc2)cs1`: the inhibition is 8.44%. With `Cc1cc(C)c(C)c(S(=O)(=O)N2CCN(C(=O)c3ccc4c(=O)n5c(nc4c3)CCC5)CC2)c1C` the figure was 5.92%. For `Cc1c(S(=O)(=O)N2CC(C)CC(C)C2)c(=O)n(C)c(=O)n1C` (centres undefined), the inhibition is -4.2%. For `CCN(CC)c1ccc(/C=N/NC(=O)CNC(=O)c2cccs2)cc1`, the inhibition was 31.4% (active). With `NC(=O)CN1CCCC1c1ccc2c(c1)OCCO2` (centres undefined), the inhibition was -7.41%. The same measure for `COc1ccc(CCC(=O)Nc2ccc(Cl)c(S(=O)(=O)N3CCOCC3)c2)cc1OC`: 5.73%; for `CC(=O)C1=C(O)C(=O)N(c2ccc(Br)cc2)C1c1ccc([N+](=O)[O-])cc1` (centres undefined): 21.6%. The same measure for `O=S(=O)(Cc1nnnn1-c1ccccc1)c1ccccc1`: -3.16%. With `Cc1ccc(-c2nc3ccccc3[nH]c2=O)cc1` the figure was 32.1% (active); with `CN1CCN(C(=O)CCc2ncc(C(F)(F)F)cc2Cl)CC1`, -4.79%. As to `Cc1ccc(C)c(S(=O)(=O)N(C)c2ccc(OC(=O)C3CCN(C(=O)c4ccc(F)cc4)CC3)cc2)c1`, the inhibition is -2.88%. With `CCCCN(C(=O)C(CCSC)N1C(=O)c2ccccc2C1=O)c1c(N)n(CCC)c(=O)[nH]c1=O` (centres undefined) the figure was 6.94%; with `CC(=O)N1C(=O)C2(Nc3ccccc3N2)c2ccccc21`, 34.1% (active).
